According to PubChem BioAssay (EPA / NIEHS):
Active and inactive are the calls of the source. How the source made its calls: active means hit-call score of the fitted dose curve at least 0.9, where 1 is the maximum; inactive means score below 0.9.

Experiments:
Conditions in all cases: mRNA level, 48 h; actives raise or lower the signal
[1] = read-out: Ezrin (EZR), EZR (gene 7430); experiment: LTEA_HepaRG_EZR: Life Technologies and Expression Analysis (LTEA) Assay for Ezrin (EZR) using HepaRG (AID 2283491)
Method in brief: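 Gain or loss of EZR mRNA is scored relative to 0.5% DMSO in human HepaRG cultures treated 48 h with test chemicals in duplicate, eight half-log concentrations from 100 uM.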

[2] = read-out: Cytochrome P450 3A7 (Homo sapiens) (UniProt P24462); experiment: LTEA_HepaRG_CYP3A7: Life Technologies and Expression Analysis (LTEA) Assay for CYP3A7 using HepaRG (AID 2283492)
Method in brief: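 CYP3A7 transcript measured by qRT-PCR (ACTB, GAPDH, POLR2A normalization) after 48 h chemical exposure of HepaRG cells in duplicate. Eight half-log concentrations, maximum 100 uM, 0.5% DMSO vehicle; bidirectional curve fitting against DMSO baseline.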

CYP3A5 (gene 1577) = experiment: LTEA_HepaRG_CYP3A5: Life Technologies and Expression Analysis (LTEA) Assay for CYP3A5 using HepaRG (AID 2283493)
Method in brief: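 HepaRG cells, plated 48 h then in serum-free induction medium, dosed in duplicate for 48 h with eight half-log concentrations up to 100 uM in 0.5% DMSO. Gene mRNA by Fluidigm TaqMan qRT-PCR, normalized to ACTB, GAPDH, POLR2A.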

[3] = read-out: Cytochrome P450 4A22 (Homo sapiens) (UniProt Q5TCH4); experiment: LTEA_HepaRG_CYP4A22: Life Technologies and Expression Analysis (LTEA) Assay for Cytochrome P450 4A22 (CYP4A22) using HepaRG (AID 2283495)
Method in brief: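 Gene expression measured by qRT-PCR against three housekeeping genes (ACTB, GAPDH, POLR2A), with gain or loss fitted relative to 0.5% DMSO vehicle. HepaRG cultures received 48 h chemical treatment, top concentration 100 uM, half-log steps, duplicate wells.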

[4] = read-out: Cytochrome P450 7A1 (Homo sapiens) (UniProt P22680); experiment: LTEA_HepaRG_CYP7A1: Life Technologies and Expression Analysis (LTEA) Assay for Cytochrome P450 7A1 (CYP7A1) using HepaRG (AID 2283496)
Method in brief: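 HepaRG cells plated 48 h, then switched to serum-free induction medium and exposed in duplicate for 48 h to 8-point half-log series from 100 uM in 0.5% DMSO. CYP7A1 mRNA by qRT-PCR (TaqMan), normalized to ACTB/GAPDH/POLR2A; bidirectional fit versus DMSO.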

[5] = read-out: Glutathione S-Transferase (GSTA2), GSTA2 (gene 2939); experiment: LTEA_HepaRG_GSTA2: Life Technologies and Expression Analysis (LTEA) Assay for Glutathione S-Transferase (GSTA2) using HepaRG (AID 2283497)
Method in brief: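 Human HepaRG cells, plated 48 h, then exposed in serum-free induction medium for 48 h to eight half-log concentrations up to 100 uM in 0.5% DMSO, duplicate. GSTA2 mRNA by qRT-PCR, normalized to ACTB/GAPDH/POLR2A; bidirectional fit versus DMSO.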

[6] = read-out: growth arrest and DNA damage 45 (GADD45G), GADD45G (gene 10912); experiment: LTEA_HepaRG_GADD45G: Life Technologies and Expression Analysis (LTEA) Assay for growth arrest and DNA damage 45 (GADD45G) using HepaRG (AID 2283499)
Method in brief: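 GADD45G transcript level by qRT-PCR (housekeeping-normalized: ACTB, GAPDH, POLR2A) after 48 h chemical treatment of a single HepaRG lot in serum-free induction medium; eight-point half-log series up to 100 uM in 0.5% DMSO, duplicates, up- or down-regulation scored.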

[7] = read-out: Glutathione S-transferase M3 (GSTM3), GSTM3 (gene 2947); experiment: LTEA_HepaRG_GSTM3: Life Technologies and Expression Analysis (LTEA) Assay for Glutathione S-transferase M3 (GSTM3) using HepaRG (AID 2283501)
Method in brief: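 GSTM3 transcript levels came from Fluidigm TaqMan qRT-PCR normalized to three housekeeping genes, fitted in both directions against DMSO. HepaRG cultures received chemicals for 48 h in serum-free induction medium (0.5% DMSO), 8 half-log concentrations up to 100 uM, duplicate.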

[8] = read-out: Heat shock 70 kDa protein 1 (HSPA1A), gene 3303; experiment: LTEA_HepaRG_HSPA1A: Life Technologies and Expression Analysis (LTEA) Assay for Heat shock 70 kDa protein 1 (HSPA1A) using HepaRG (AID 2283502)
Method in brief: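 Human HepaRG cells in serum-free induction medium were exposed in duplicate for 48 h to 8 half-log concentrations, highest 100 uM, in 0.5% DMSO. HSPA1A mRNA read by TaqMan qRT-PCR, normalized to ACTB, GAPDH, POLR2A, fitted bidirectionally against DMSO.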

[9] = read-out: Hypoxia-inducible factor 1-alpha (Homo sapiens) (UniProt Q16665); experiment: LTEA_HepaRG_HIF1A: Life Technologies and Expression Analysis (LTEA) Assay for Hypoxia-inducible factor 1 (HIF1A) Trancription factor using HepaRG (AID 2283503)
Method in brief: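 Differentiated HepaRG cells in serum-free induction medium exposed 48 h, in duplicate, to 8-point half-log series from 100 uM in 0.5% DMSO. HIF1A mRNA measured by TaqMan qRT-PCR, normalized to ACTB/GAPDH/POLR2A, fitted bidirectionally versus DMSO.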

[10] = read-out: 3-Hydroxy-3-Methylglutaryl-CoA Synthase 2 (HMGCS2), HMGCS2 (gene 3158); experiment: LTEA_HepaRG_HMGCS2: Life Technologies and Expression Analysis (LTEA) Assay for 3-Hydroxy-3-Methylglutaryl-CoA Synthase 2 (HMGCS2) using HepaRG (AID 2283504)
Method in brief: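 Readout is HMGCS2 transcript by qRT-PCR, housekeeping-normalised (ACTB/GAPDH/POLR2A) and fitted bidirectionally against 0.5% DMSO. Differentiated HepaRG cells received chemicals 48 h, duplicate wells, eight half-log concentrations topping at 100 uM.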

HGF (gene 3082) = experiment: LTEA_HepaRG_HGF: Life Technologies and Expression Analysis (LTEA) Assay for Hepatocyte Growth Facto (HGF) using HepaRG (AID 2283505)
Method in brief: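 HGF transcript was quantified by TaqMan qRT-PCR against three housekeeping genes after 48 h treatment of HepaRG cells. Exposure ran in duplicate over eight half-log steps topping at 100 uM in 0.5% DMSO vehicle.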

[11] = read-out: Insulin Like Growth Factor 1 (IGF1), IGF1 (gene 3479); experiment: LTEA_HepaRG_IGF1: Life Technologies and Expression Analysis (LTEA) Assay for Insulin Like Growth Factor 1 (IGF1) using HepaRG (AID 2283506)
Method in brief: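 Differentiated HepaRG cells in serum-free induction medium, exposed 48 h in duplicate to 8 half-log concentrations up to 100 uM in 0.5% DMSO. IGF1 mRNA by Fluidigm qRT-PCR, normalised to ACTB, GAPDH and POLR2A.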

[12] = read-out: Intercellular Adhesion Molecule 1 (ICAM1), ICAM1 (gene 3383); experiment: LTEA_HepaRG_ICAM1: Life Technologies and Expression Analysis (LTEA) Assay for Intercellular Adhesion Molecule 1 (ICAM1) using HepaRG (AID 2283507)
Method in brief: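 ICAM1 transcript levels measured by qRT-PCR, normalized to three housekeeping genes (ACTB, GAPDH, POLR2A), after 48 h chemical exposure of HepaRG cells. Duplicate eight-point half-log series from 100 uM in 0.5% DMSO; gain or loss fitted against vehicle.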

[13] = read-out: Insulin-like growth factor-binding protein 1 (IGFBP1), IGFBP1 (gene 3484); experiment: LTEA_HepaRG_IGFBP1: Life Technologies and Expression Analysis (LTEA) Assay for Insulin-like growth factor-binding protein 1 (IGFBP1) using HepaRG (AID 2283508)
Method in brief: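 Read-out is qRT-PCR transcript level normalized to three housekeeping genes, fitted in both directions against 0.5% DMSO. Differentiated HepaRG cells received eight half-log concentrations (top 100 uM) in duplicate for 48 h in serum-free induction medium.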

[14] = read-out: Interleukin 6 Receptor (IL6R), IL6R (gene 3570); experiment: LTEA_HepaRG_IL6R: Life Technologies and Expression Analysis (LTEA) Assay for Interleukin 6 Receptor (IL6R) using HepaRG (AID 2283510)
Method in brief: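 Differentiated HepaRG cells, plated 48 h, then exposed in duplicate for 48 h in serum-free induction medium to 8 half-log concentrations (top 100 uM, 0.5% DMSO). IL6R mRNA measured by TaqMan qRT-PCR, normalized to ACTB/GAPDH/POLR2A; bidirectional fit vs DMSO.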

[15] = read-out: Glutamate-cysteine ligase catalytic (GCLC), GCLC (gene 2729); experiment: LTEA_HepaRG_GCLC: Life Technologies and Expression Analysis (LTEA) Assay for Glutamate-cysteine ligase catalytic (GCLC) using HepaRG (AID 2283498)
Method in brief: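 Differentiated human HepaRG cells, plated 48 h then switched to serum-free induction medium, were exposed in duplicate for 48 h to 8 half-log concentrations topping at 100 uM in 0.5% DMSO. GCLC mRNA was quantified by qRT-PCR against ACTB, GAPDH and POLR2A.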

[16] = read-out: Interleukin 6 (IL6), IL6 (gene 3569); experiment: LTEA_HepaRG_IL6: Life Technologies and Expression Analysis (LTEA) Assay for Interleukin 6 (IL6) using HepaRG (AID 2283509)
Method in brief: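 Differentiated human HepaRG cells, plated 48 h then switched to serum-free induction medium, were exposed in duplicate for 48 h to eight half-log concentrations up to 100 uM in 0.5% DMSO. IL6 mRNA measured by qRT-PCR, normalized to ACTB/GAPDH/POLR2A.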

Measured: AC50

Sequence of Hypoxia-inducible factor 1-alpha (Homo sapiens) (Q16665 whole entry, looked up): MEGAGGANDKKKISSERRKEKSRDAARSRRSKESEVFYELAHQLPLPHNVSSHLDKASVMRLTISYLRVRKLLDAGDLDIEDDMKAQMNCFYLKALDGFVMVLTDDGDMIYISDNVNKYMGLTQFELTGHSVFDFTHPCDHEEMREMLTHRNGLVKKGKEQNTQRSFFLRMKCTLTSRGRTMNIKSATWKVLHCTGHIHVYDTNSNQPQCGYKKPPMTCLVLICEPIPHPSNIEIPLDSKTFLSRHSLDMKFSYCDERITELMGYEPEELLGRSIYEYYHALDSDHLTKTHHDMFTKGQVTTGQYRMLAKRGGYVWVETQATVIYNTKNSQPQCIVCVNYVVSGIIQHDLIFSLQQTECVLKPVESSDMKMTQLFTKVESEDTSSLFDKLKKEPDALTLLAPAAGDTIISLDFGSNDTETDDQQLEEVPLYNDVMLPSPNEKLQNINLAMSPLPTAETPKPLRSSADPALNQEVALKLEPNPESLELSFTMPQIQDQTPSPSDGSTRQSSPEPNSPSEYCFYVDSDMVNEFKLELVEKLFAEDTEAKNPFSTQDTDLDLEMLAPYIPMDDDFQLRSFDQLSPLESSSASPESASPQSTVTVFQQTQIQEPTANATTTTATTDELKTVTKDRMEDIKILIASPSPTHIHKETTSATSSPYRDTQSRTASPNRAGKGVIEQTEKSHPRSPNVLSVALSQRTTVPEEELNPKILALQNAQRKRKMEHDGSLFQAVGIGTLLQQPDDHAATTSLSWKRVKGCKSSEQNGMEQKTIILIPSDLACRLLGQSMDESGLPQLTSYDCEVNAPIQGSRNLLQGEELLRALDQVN
Sequence of Cytochrome P450 3A7 (Homo sapiens) (P24462 whole entry, looked up): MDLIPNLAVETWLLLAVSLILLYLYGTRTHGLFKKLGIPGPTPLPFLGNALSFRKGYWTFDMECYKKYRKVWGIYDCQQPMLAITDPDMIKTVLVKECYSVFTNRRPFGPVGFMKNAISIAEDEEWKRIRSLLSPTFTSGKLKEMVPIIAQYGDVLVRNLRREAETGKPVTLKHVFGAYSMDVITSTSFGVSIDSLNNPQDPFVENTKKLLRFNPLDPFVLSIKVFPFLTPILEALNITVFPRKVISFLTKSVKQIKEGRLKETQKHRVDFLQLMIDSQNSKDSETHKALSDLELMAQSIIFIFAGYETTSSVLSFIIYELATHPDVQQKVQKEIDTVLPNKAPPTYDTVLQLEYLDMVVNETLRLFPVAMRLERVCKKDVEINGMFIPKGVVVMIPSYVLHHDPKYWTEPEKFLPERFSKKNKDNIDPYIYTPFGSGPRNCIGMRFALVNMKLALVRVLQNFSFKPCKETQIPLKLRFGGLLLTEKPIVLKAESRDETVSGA

CCOc1cccc(-n2cc(C(=O)N3CCN(c4cc(C(=O)O)c5ccccc5c4)CC3)nc2-c2ccc(C)cc2)c1
inactive: [1] | [2] | [7] | [12]
active: CYP3A5 (gene 1577) 80.5 µM | [3] 29.8 µM | [4] 33.6 µM | [5] 32.3 µM | [6] 13.1 µM | [8] 86.5 µM | [9] 75 µM | [10] 33.7 µM | HGF (gene 3082) 21.1 µM | [11] 26.6 µM | [13] 12.9 µM | [14] 68.9 µM

CN(C)c1ccc(N=NS(=O)(=O)O)cc1
active: [3] 9.92 µM | [4] 2.51 µM | [11] 26.2 µM | [13] 75.3 µM | [14] 22.3 µM
not listed: CYP3A5 (gene 1577) | [8] | [16]
inactive: all other assays above

CC(C)=CCC/C(C)=C/CO
not listed: [2] | CYP3A5 (gene 1577) | [3] | [4] | [6] | [8] | [9]
inactive: all other assays above

CCOC(=O)c1ccc(C2CCC(NC[C@H](O)COc3ccc(O)c(NS(C)(=O)=O)c3)CC2)cc1 (stereo partly drawn)
not listed: [15] | [16]
inactive: all other assays above
